Coupling enz: coupling enzyme interference in Giardia aldolase counter-screen. coupling enzyme system counterscreen, AmpLite Red fluorescence. activity change, negative = inhibition, % at 58.2 µM, hits read low. hit rate 0.67% among 290,000. AID 2472; in the data active = activity change below about -30%
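Fluorescence at 525 nm excitation and 598 nm emission measured inhibition of the coupled detection system without aldolase. Compounds (at 57.5 uM final) were preincubated 10 min at room temperature with coupling enzyme reagent before a 20 min substrate/AmpLite Red step.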
rTrxR1 inhibitor: blocks rat thioredoxin reductase 1 | O89049 | recombinant rTrxR1, NADPH fluorescence consumption, selenite substrate | Potency, µM (series often up to 114 µM), hits mostly inhibitors | hit rate 1% among 390,000 | AID 588453; also: nearly all actives have a fitted effect of over 65% in size
Target sequence (O89049 whole entry, looked up): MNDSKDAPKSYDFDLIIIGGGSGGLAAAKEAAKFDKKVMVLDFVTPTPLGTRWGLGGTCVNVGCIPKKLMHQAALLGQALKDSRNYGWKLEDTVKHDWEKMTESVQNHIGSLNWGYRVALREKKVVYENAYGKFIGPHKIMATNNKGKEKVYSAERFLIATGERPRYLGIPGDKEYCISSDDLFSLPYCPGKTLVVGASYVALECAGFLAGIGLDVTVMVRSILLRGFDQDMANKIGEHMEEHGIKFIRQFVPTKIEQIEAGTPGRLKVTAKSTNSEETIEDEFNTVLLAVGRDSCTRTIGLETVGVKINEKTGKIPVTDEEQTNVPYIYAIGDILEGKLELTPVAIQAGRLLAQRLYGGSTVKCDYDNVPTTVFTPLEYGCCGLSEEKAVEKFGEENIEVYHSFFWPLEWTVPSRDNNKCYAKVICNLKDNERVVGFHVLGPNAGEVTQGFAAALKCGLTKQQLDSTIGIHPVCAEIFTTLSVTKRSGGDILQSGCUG
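Rat TrxR1 (90 nM in the dispensed reagent) was pre-reduced with 400 uM NADPH for 5 min at room temperature, then incubated with compound for 15 min. After 400 uM selenite was added, NADPH fluorescence (Ex 340/Em 450 nm) was followed for 8 min.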
GALK inh: blocks human galactokinase activity. Potency, µM (doses to about 57.5 µM), hits mostly inhibitors. hit rate 0.007% among 270,000. P51570. Purified GALK, Kinase-Glo residual ATP luminescence
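Quantitative HTS: GALK 5 nM, ATP 35 uM, galactose 100 uM, 1 h room temperature, then luciferase-based ATP detection.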
TrxR1 substrate: substrates of rat thioredoxin reductase 1 | AID 588456 | Potency, µM (highest dose often 114 µM) | hit rate 0.01% among 390,000 | O89049 | purified TrxR1 substrate turnover, NADPH consumption readout; also: nearly all actives have a fitted effect of over 50% in size
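Rat TrxR1, dispensed at 90 nM, was prereduced with 400 uM NADPH (final) for 5 min at ~22 deg C, then incubated with compound 15 min before 400 uM selenite. A first-read NADPH fluorescence drop versus no-compound background flagged substrates.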
USP1-UAF1 inh: inhibitors of human USP1/UAF1 deubiquitinase | AID 743255 | recombinant USP1/UAF1, Ub-Rhodamine cleavage fluorescence | Potency, µM (doses to about 57.1 µM), most hits filed as inhibitors | hit rate 0.23% among 390,000 | O94782; also: nearly all actives have a fitted effect of over 60% in size
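USP1/UAF1 complex at 1 nM was preincubated with compound for 15 min at room temperature, then Ub-Rho substrate (150nM final) was added. Fluorescence (480/540 nm) was read kinetically, 6 reads every 60 seconds.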
A number is an active result; 0 = inactive; ? = inconclusive; - = no result shown; ! = repeats disagree; [ ] = dose if it differs, or a comment. Sampled rows, rich in hits. Any-hit rate of the full collection: about 1.5%. Unless noted, calls follow the shape of the dose curve; as a rule, active = well fitted curve in the direction sought with a large enough effect; inconclusive = small, poorly fitted or top-dose-only effect, or another doubt; inactive = no such curve, though single readings can be large; an effect the other way counts as inactive or inconclusive.

SMILES	Coupling enz	rTrxR1 inhibitor	GALK inh	TrxR1 substrate	USP1-UAF1 inh
CCCCc1nc2c(c3c1C[C@H](C)OC3)CN(C(=O)NCCCC(=O)OCC)CC2	0	-	-	-	-
CCn1c(CN2CCN(c3ccc(OC)cc3)CC2)nc2cc(S(=O)(=O)N(C)C)ccc21	0	0	0	0	0
CCOc1ccc(OCC)c(C2C(C#N)=C(N)N(c3cccnc3)C3=C2C(=O)CC(C)(C)C3)c1 (stereo not given)	-51.6	?	0	0	0
COc1ccc(C(=O)/C(=C\c2ccco2)N2C=CC=CC2=C(C#N)C#N)cc1	0	8.91µM	0	0	0
O=C(O)Cc1cn(Cc2ccc(F)cc2)c2ccccc12	0	0	0	0	0
COc1ccc(CN2CC[C@H]3C=CC[C@@H](C(=O)NC4CCCCC4)[C@H]3C2=O)cc1OC	-	0	-	0	-
O=C1CCCN1CCC1CCN(C2CC(=O)N(Cc3ccc(N4CCCC4=O)cc3)C2=O)CC1 (stereo not given)	0	0	0	0	0
COc1ccc(/C=C2/CCC(CN3CCOCC3)C2=O)cc1 (stereo not given)	-	1.6µM	-	0[11.4 µM]	0
CCCCC/C=C\C/C=C\C/C=C\C/C=C\CCCCCC(=O)NCCc1ccc(O)c(O)c1	0	-	-	-	-
Cc1ccc(C(c2c(O)nc3n(c2=O)CCS3)c2c(O)nc3n(c2=O)CCS3)cc1	0	2.82µM	0	0	0
CCn1ccnc1C(O)c1ccc(N(C)C)cc1 (stereo not given)	0	40µM	0	0	0
Cc1cccc(N=C2NC(=O)/C(=C/C=C/c3ccco3)S2)c1C	0	?	0	0	0
CC(C)n1nc(C(=O)Oc2ccc(Cl)cc2)c2ccccc2c1=O	0	0	0	0	0
N#Cc1nc(N)nc(N2CCCCC2)n1	-	0	-	0	-
COc1ccc(/C=N/Nc2cc(N(C)C)nc(N(C)C)n2)cc1	-42.3	0	0	0	?
Nc1c(C(=O)Nc2ccccc2)sc2nc(-c3ccco3)ccc12	0	3.98µM	0	0	0
CN(C)Cc1c(O)ccc2c1O/C(=C\C=C\c1ccccc1)C2=O	0	79.4µM	0	0	?
COCCn1c(=S)[nH]c2cc(C(=O)N3CCN(Cc4ccccc4)CC3)ccc2c1=O	-	?	-	0	-
Cc1cc(-c2nnc(-c3ccccc3)c(-c3ccccc3)n2)c(C)o1	0	32µM	0	0	0
NS(=O)(=O)c1ccc(NCCCn2ccnc2)c([N+](=O)[O-])c1	0	0	0	0	0
O=[N+]([O-])C1=CC=C2C(=NC3(CCCCC3)N2O)C1=NCCO	-53	?	0	0	0
COc1ccccc1/C=N/Nc1cc(C)nc(N2CCOCC2)n1	0	0	0	0	0
CCCc1nn2c(=O)c(C(c3ccc(C)cc3)c3c(O)nc4sc(CCC)nn4c3=O)c(O)nc2s1	0	0	-	0	0
NS(=O)(=O)c1ccc(CNC(=O)/C=C/c2ccco2)cc1	0	18µM	0	0	0

From PubChem
